# Test results reported in PubChem BioAssay (Tox21).
# Inconclusive results are not listed. Unmarked numbers belong to inactive results. Activity calls are given as the source filed them. Calls follow the shape of the dose curve; as a rule, active = well fitted inhibition curve with a large enough effect in the repeat runs; inconclusive = weak or mixed curves; inactive = no such curve, though single readings can be large or run the other way.
# Target: Cytochrome P450 1A2 (Homo sapiens) (UniProt P05177)
# Experiment: Cytochrome P450 Family 1 Subfamily A Member 2 (CYP1A2) small molecule antagonists: luciferase reporter qHTS assay (AID 1671199); also: nearly all actives have a fitted effect of over 50% in size
# Conditions: P450-Glo CYP1A2 enzyme, luciferin luminescence, 1 h; series mostly up to 53 µM; activity change, negative = inhibition: at the top concentration
# Summary of the method: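 P450-Glo CYP1A2, 1536-well qHTS: enzyme/proluciferin substrate + cpd (DMSO), 10 min RT; NADPH regen, 1 h RT; detection reagent, 20 min; luminescence, RLU.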
# % is scaled to controls: 0 for no effect and ±100 for the full control effect; potency is read from the fitted curve at half-maximal effect.
# Cytochrome P450 1A2 (Homo sapiens), sequence (P05177 whole entry, looked up): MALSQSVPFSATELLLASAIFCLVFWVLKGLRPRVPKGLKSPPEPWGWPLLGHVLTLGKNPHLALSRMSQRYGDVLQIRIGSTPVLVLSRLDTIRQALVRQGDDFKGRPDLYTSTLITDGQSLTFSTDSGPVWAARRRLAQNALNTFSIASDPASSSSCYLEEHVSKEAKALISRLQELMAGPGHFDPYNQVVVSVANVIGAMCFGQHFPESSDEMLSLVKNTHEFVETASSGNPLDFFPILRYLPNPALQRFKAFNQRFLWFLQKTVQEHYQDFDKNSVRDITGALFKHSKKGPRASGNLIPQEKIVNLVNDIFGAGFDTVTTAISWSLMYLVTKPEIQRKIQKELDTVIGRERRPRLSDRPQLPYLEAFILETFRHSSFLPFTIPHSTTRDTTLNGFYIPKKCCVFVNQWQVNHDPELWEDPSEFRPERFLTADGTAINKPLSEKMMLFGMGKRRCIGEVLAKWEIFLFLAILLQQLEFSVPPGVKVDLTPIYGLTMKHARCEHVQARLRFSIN
Compound,"activity change, negative = inhibition",Potency
CCCN1CCCC[C@H]1C(=O)Nc1c(C)cccc1C,-18.7%,–
CCN(CC)CCOCCOC(=O)C1(c2ccccc2)CCCC1,-18.7%,–
CC1(C)CO[C@@H](CC(=O)O)CN1,13.6%,–
CN1CC(=O)NC1=N,-18.3%,–
C[C@H]1C[C@@H](O)CC(C)(C)C1,-17% [at 115 µM],–
C[N+](C)(C)CC(O)CC(=O)[O-] (centres undefined),14.1%,–
CS(=O)(=O)O,–,31.9 µM (active)
CCS(=O)(=O)c1ccc(OC)c(C(=O)OC)c1,-17.8%,–
O=C(O)c1ccccc1OP(=O)(O)O,–,27.5 µM (active)
CC[N+](C)(C)c1cccc(O)c1,-9.35%,–
CCCCC(CC)COC(=O)c1ccccc1O (centres undefined),0.485%,–
CCCN(CCC)CCc1cccc2c1CC(=O)N2,6.09%,–
CC/C=C\CCOC(C)=O,-26.1% [at 115 µM],–
O=Cc1cccc([N+](=O)[O-])c1,–,39.7 µM (active)
Nc1nc2c(ncn2COC(CO)CO)c(=O)[nH]1,12.8%,–
NS(=O)(=O)c1cc(C(=O)O)cc(N2CCCC2)c1Oc1ccccc1,-5.22%,–
Nc1c2c(nc3ccccc13)CCCC2O (centres undefined),–,15.5 µM (active)
O=C(O)CN(CCOCCOCCN(CC(=O)O)CC(=O)O)CC(=O)O,-6.73% [at 0.435 µM],–
O=C(CCCN1CCC(O)(c2cccc(C(F)(F)F)c2)CC1)c1ccc(F)cc1,7.54%,–
Cc1sccc1Br,8.72%,–
O=C1OC(=O)C2CCCCC12 (centres undefined),-21.6% [at 115 µM],–
CC(=O)OC/C=C(\C)CC/C=C(\C)CCC=C(C)C,-28.5% [at 115 µM],–
N=c1nc(N2CCCCC2)cc(N)n1O,7.53%,–
CCC(C)C1CCCCC1=O (centres undefined),-18.4% [at 115 µM],–
